This passage reports growth results from PubChem BioAssay (NCI).

Test systems include K-562 leukemia; MALME-3M melanoma; MDA-MB-231 breast; RXF 393 renal; SF-268 CNS; SF-539 CNS; UACC-257 melanoma; M14 melanoma; HCT-15 colon; HT29 colon; SNB-75 CNS; SNB-19 CNS; U251 CNS; PC-3 prostate; SK-MEL-5 melanoma; UACC-62 melanoma; LOX IMVI melanoma; SK-MEL-28 melanoma; SK-MEL-2 melanoma.
Common to all, as to assay: NCI-60 one-dose screen, 48 h (100 = growth as untreated, 0 = no growth, -100 = all killed)
Conditions in all cases: 10 µM unless noted

About 83,000 compounds went through this panel and 20% of them were active in at least one assay; those are over-represented in the sample as a whole.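 Plates (96-well) were seeded with cells, treated with compound at one concentration, and incubated for 48 hours before percent growth was determined.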 A number with no mark means an inactive call. The source made the active and inactive calls. The calls were made as follows: active = growth percent below 10; inactive = the rest.

For the compound `CN(C)c1nc(N)nc(Cn2c(-c3nonc3N)nc3ccccc32)n1`, the growth is 23.1% with K-562 leukemia; 88% in the experiment with MALME-3M melanoma; 76.7% in the experiment on MDA-MB-231 breast; 89.6% with RXF 393 renal; 101% with SF-268 CNS; 86.5% in the experiment on SF-539 CNS. In addition, the growth in the experiment with UACC-257 melanoma was 93.3%; in the experiment on M14 melanoma, 72.7%; in the experiment with HCT-15 colon it was 59.4%; in the experiment with HT29 colon it was 72.9%; with SNB-75 CNS it was 56.4%; in the experiment with SNB-19 CNS, 91.8%. The growth in the experiment with U251 CNS is 90.1%; in the experiment with PC-3 prostate, 82.6%; in the experiment on SK-MEL-5 melanoma, 86.9%; in the experiment with UACC-62 melanoma, 73%; with LOX IMVI melanoma, 76.6%; with SK-MEL-28 melanoma, 82%. The growth in the experiment with SK-MEL-2 melanoma was 90.5%.

Take `c1cnc2n[nH]c(Nc3ncnc4c3sc3ncccc34)c2c1`: the growth in the experiment with K-562 leukemia was 86.8%; with MALME-3M melanoma, 92.9%; in the experiment with MDA-MB-231 breast, 97.4%; in the experiment with RXF 393 renal, 99.6%; in the experiment with SF-268 CNS, 108%; in the experiment with SF-539 CNS, 105%. Besides, the growth in the experiment on UACC-257 melanoma was 90.3%; in the experiment with M14 melanoma, 97.4%; in the experiment on HCT-15 colon, 95.1%; with HT29 colon, 95.4%; in the experiment on SNB-75 CNS, 84%; with SNB-19 CNS, 101%. Further, the growth is 97.1% in the experiment on U251 CNS; 104% in the experiment on PC-3 prostate; 102% in the experiment with SK-MEL-5 melanoma; 87.1% with UACC-62 melanoma; 85.6% in the experiment on LOX IMVI melanoma; 99% in the experiment on SK-MEL-28 melanoma. Also, in the experiment with SK-MEL-2 melanoma, the growth was 103%.

For the compound `O=C(Nc1ccncc1)C(=O)c1cn(S(=O)(=O)c2cccc(F)c2)c2ccccc12`, the growth in the experiment with K-562 leukemia was 23.9%; in the experiment with MALME-3M melanoma, 58.2%; in the experiment with MDA-MB-231 breast, 67.4%; with RXF 393 renal it was 59.9%; in the experiment on SF-268 CNS, 75.9%; with SF-539 CNS, 27.3%. In addition, the growth with UACC-257 melanoma is 75.6%; with M14 melanoma it was 26.8%; with HCT-15 colon, 25.3%; in the experiment on HT29 colon, 1.12% (active); in the experiment with SNB-75 CNS, 29.6%; in the experiment on SNB-19 CNS it was 76.5%. Moreover, the growth was 22.2% in the experiment on U251 CNS; 47% with PC-3 prostate; 28.7% in the experiment with SK-MEL-5 melanoma; 37.1% in the experiment with UACC-62 melanoma; 45.2% in the experiment with LOX IMVI melanoma; 55.5% with SK-MEL-28 melanoma. In the experiment with SK-MEL-2 melanoma, the growth is -7.51% (active).

Take `Nc1nonc1-c1nc2ccccc2n1CC(=O)Nc1ccc2c(c1)COC2=O`: the growth in the experiment with K-562 leukemia was 38.9%; with MALME-3M melanoma, 79.4%; with MDA-MB-231 breast, 82.1%; in the experiment with RXF 393 renal, 93.7%; with SF-268 CNS it was 90.3%; in the experiment on SF-539 CNS, 86.5%. Also, the growth in the experiment with UACC-257 melanoma is 90.1%; in the experiment with M14 melanoma, 72.9%; in the experiment on HCT-15 colon it was 70.5%; in the experiment with HT29 colon, 85.1%; in the experiment with SNB-75 CNS it was 36.5%; in the experiment with SNB-19 CNS, 87.6%. Also, the growth in the experiment with U251 CNS is 94.4%; with PC-3 prostate it was 80%; with SK-MEL-5 melanoma, 77.8%; in the experiment with UACC-62 melanoma it was 72.9%; with LOX IMVI melanoma it was 73.2%; with SK-MEL-28 melanoma, 93.1%. Besides, the growth in the experiment on SK-MEL-2 melanoma is 89.4%.

Take `COc1ccc(-c2cnnn2-c2cc(OC)c3c(c2)OCO3)cc1`: the growth in the experiment on K-562 leukemia was 0.651% (active); in the experiment with MALME-3M melanoma it was 34.4%; in the experiment with MDA-MB-231 breast it was 4.19% (active); with RXF 393 renal, 10%; in the experiment on SF-268 CNS, 29.9%; in the experiment with SF-539 CNS, -15.2% (active). Also, the growth is 59.7% in the experiment on UACC-257 melanoma; 10.6% with M14 melanoma; 14.8% in the experiment on HCT-15 colon; 1.26% (active) in the experiment with HT29 colon; 23.1% in the experiment on SNB-75 CNS; 39.4% in the experiment with SNB-19 CNS. Also, the growth in the experiment on U251 CNS is 3.74% (active); in the experiment on PC-3 prostate, 4.25% (active); in the experiment on SK-MEL-5 melanoma it was 18.1%; with UACC-62 melanoma, 26.8%; in the experiment on LOX IMVI melanoma, 17.8%; in the experiment with SK-MEL-28 melanoma, 55%. For the same compound, in the experiment on SK-MEL-2 melanoma, the growth was 22.4%.

As for `CN(C(=O)c1ccccc1)N(C)C(=O)c1ccccc1`, the growth in the experiment with K-562 leukemia was 107%; in the experiment on MALME-3M melanoma it was 94.4%; in the experiment with MDA-MB-231 breast, 107%; with RXF 393 renal it was 122%; in the experiment with SF-268 CNS, 116%; with SF-539 CNS, 108%. The growth in the experiment on UACC-257 melanoma is 113%; in the experiment on M14 melanoma it was 99.2%; in the experiment with HCT-15 colon, 111%; with HT29 colon, 93.4%; in the experiment with SNB-75 CNS it was 105%; in the experiment on SNB-19 CNS it was 101%. Also, the growth is 108% in the experiment with U251 CNS; 91.6% with PC-3 prostate; 108% in the experiment with SK-MEL-5 melanoma; 102% in the experiment with UACC-62 melanoma; 106% in the experiment with LOX IMVI melanoma; 110% in the experiment with SK-MEL-28 melanoma. Further, the growth in the experiment on SK-MEL-2 melanoma was 106%.

`CN(C)c1nc(-c2ccco2)n2nc(-c3ccco3)cc2n1`: the growth in the experiment with K-562 leukemia is 101%; with MALME-3M melanoma it was 131%; with MDA-MB-231 breast, 74.2%; with RXF 393 renal, 106%; in the experiment with SF-268 CNS, 118%; in the experiment on SF-539 CNS, 94.7%. For the same compound, the growth was 106% with UACC-257 melanoma; 99.7% with M14 melanoma; 78.1% in the experiment on HCT-15 colon; 96.9% in the experiment with HT29 colon; 81.8% in the experiment with SNB-75 CNS; 98.9% in the experiment on SNB-19 CNS. Further, the growth in the experiment on U251 CNS is 88.9%; in the experiment on PC-3 prostate it was 84.4%; in the experiment with SK-MEL-5 melanoma it was 81.8%; in the experiment on UACC-62 melanoma it was 82.2%; in the experiment on LOX IMVI melanoma it was 75.8%; with SK-MEL-28 melanoma, 119%. The growth in the experiment with SK-MEL-2 melanoma was 122%.

With `Nc1nc(SCc2ccccc2Cl)c(-c2ccccc2)c(SCc2ccccc2Cl)n1`, the growth in the experiment on K-562 leukemia was 85.3%; with MALME-3M melanoma, 110%; with MDA-MB-231 breast, 109%; in the experiment on RXF 393 renal, 115%; in the experiment on SF-268 CNS, 105%; with SF-539 CNS it was 114%. Also, the growth in the experiment on UACC-257 melanoma was 92.4%; with M14 melanoma, 95.3%; in the experiment on HCT-15 colon it was 81.3%; in the experiment with HT29 colon it was 64.3%; in the experiment on SNB-75 CNS, 107%; in the experiment with SNB-19 CNS, 116%. In addition, the growth was 86.9% in the experiment with U251 CNS; 76.3% with PC-3 prostate; 109% in the experiment with SK-MEL-5 melanoma; 99.6% with UACC-62 melanoma; 84.7% in the experiment with LOX IMVI melanoma; 101% in the experiment on SK-MEL-28 melanoma. Further, the growth in the experiment with SK-MEL-2 melanoma is 120%.
